# Measured values as given in the antibiotic and cytotoxicity screens of Wong et al. (2023).
# Hit rate of the full screen: of about 39,000 compounds, about 1,500 (3.8%) were called active. This excerpt belongs to a sample that is enriched for actives.
# Test system: HSkMC (human skeletal muscle cells)
# Test: cytotoxicity call (relative viability < 0.9)
# Conditions: 10 µM
row,SMILES,cytotoxicity call
1,C[C@H](CO)N1C[C@H](C)[C@@H](CN(C)C(=O)NC2CCCCC2)Oc2c(NC(=O)Nc3cccc4ccccc34)cccc2C1=O,active
2,C[C@@H]1CCCCO[C@H](CN(C)S(=O)(=O)c2cccs2)[C@H](C)CN([C@H](C)CO)C(=O)c2cc(NS(C)(=O)=O)ccc2O1,inactive
3,CC(C)NC(=O)Nc1ccc2c(c1)C(=O)N([C@H](C)CO)C[C@@H](C)[C@H](CN(C)Cc1ccccc1)OCCCC[C@H](C)O2,inactive
4,C[C@@H]1CN([C@H](C)CO)S(=O)(=O)c2ccc(C#CC3(O)CCCC3)cc2O[C@H]1CN(C)C(=O)c1ccncc1,inactive
5,COc1ccc(NC(=O)N(C)C[C@H]2Oc3ccc(NC(=O)Nc4ccc(C(F)(F)F)cc4)cc3CC(=O)N([C@H](C)CO)C[C@H]2C)cc1,inactive
6,Cc1noc(C)c1NC(=O)N(C)C[C@H]1Oc2c(NC(=O)c3cnccn3)cccc2C(=O)N([C@@H](C)CO)C[C@@H]1C,inactive
7,COc1cccc(S(=O)(=O)N[C@@H]2C=C[C@@H](CC(=O)NC3CCC3)O[C@H]2CO)c1,inactive
8,C[C@H]1CN([C@@H](C)CO)C(=O)Cc2cc(NC(=O)Cn3cnnn3)ccc2O[C@H]1CN(C)Cc1ccccc1,inactive
9,COc1ccc([C@H]([C@H](Cc2ccccc2)OC(C)=O)N(CC#C[C@@H](O)c2ccccc2)[C@@H](Cc2ccccc2)C(OC)OC)cc1,inactive
10,Cc1noc(C)c1S(=O)(=O)N(C)C[C@@H]1Oc2ccc(NS(=O)(=O)c3cccs3)cc2CC(=O)N([C@H](C)CO)C[C@H]1C,inactive
11,C[C@H]1CN([C@@H](C)CO)S(=O)(=O)c2ccc(C#CC3(O)CCCC3)cc2O[C@@H]1CN(C)C(=O)Nc1cccc(F)c1,active
12,C[C@@H]1CCCCO[C@H](CN(C)S(=O)(=O)c2ccc(F)cc2)[C@@H](C)CN([C@@H](C)CO)C(=O)c2cc(NC(=O)Nc3ccc(F)cc3)ccc2O1,inactive
13,C[C@H](CO)N1C[C@H](C)[C@@H](CN(C)Cc2ccc(Cl)c(Cl)c2)Oc2ccc(NS(=O)(=O)c3ccc(F)cc3)cc2CC1=O,inactive
14,C[C@@H]1CN([C@@H](C)CO)C(=O)c2cc(NC(=O)Nc3ccccc3)ccc2O[C@@H](C)CCCCO[C@@H]1CN(C)C(=O)Cc1ccccc1,inactive
15,C=CCON1C(=O)[C@@H]2[C@@H](C1=O)[C@@H]1C=C[C@@H]2O1,inactive
16,C[C@@H]1CN([C@@H](C)CO)C(=O)c2cc(NS(=O)(=O)c3cccs3)ccc2O[C@@H](C)CCCCO[C@H]1CN(C)Cc1ccccc1,inactive
17,C[C@H](CO)N1C[C@H](C)[C@@H](CN(C)Cc2ccc(-c3ccccc3)cc2)Oc2ccc(NC(=O)Cc3cn(C)c4ccccc34)cc2C1=O,inactive
18,CC(C)NC(=O)Nc1ccc2c(c1)C(=O)N([C@@H](C)CO)C[C@H](C)[C@H](CN(C)Cc1ccc(C(=O)O)cc1)O2,inactive
19,C[C@@H]1CCCCO[C@@H](CN(C)C(=O)Nc2cccc3ccccc23)[C@H](C)CN([C@@H](C)CO)C(=O)c2cc(NS(=O)(=O)c3ccc(F)cc3)ccc2O1,inactive
20,C[C@H]1CN([C@@H](C)CO)C(=O)c2cc(NC(=O)CCCN(C)C)ccc2O[C@H]1CN(C)C(=O)NC1CCCCC1,inactive
21,Cc1ccc(S(=O)(=O)N(C)C[C@H]2Oc3ccc(NC(=O)CCCN(C)C)cc3CC(=O)N([C@@H](C)CO)C[C@@H]2C)cc1,inactive
22,CC(C)c1ccccc1Cc1cc(C(=O)Nc2ccc(S(=O)(=O)c3ccccc3C(C)(C)C)cc2)c(O)c(O)c1O,active

row,SMILES,cytotoxicity call
1,CCC(=O)OC(CC(=O)O)C[N+](C)(C)C.[Cl-] (stereo not given),inactive
2,C[C@@H]1CN([C@H](C)CO)S(=O)(=O)c2ccc(Br)cc2O[C@@H]1CN(C)S(=O)(=O)c1ccc(F)cc1,inactive
3,C[C@@H]1CCCCO[C@H](CN(C)S(=O)(=O)c2ccc(Cl)cc2)[C@H](C)CN([C@H](C)CO)C(=O)c2cc(NS(=O)(=O)c3ccccc3)ccc2O1,inactive
4,C[C@H](CO)N1C[C@H](C)[C@H](CN(C)C(=O)CCC(F)(F)F)OCCCC[C@H](C)Oc2ccc(NS(=O)(=O)c3ccccc3)cc2C1=O,inactive
5,COc1ccc(NC(=O)Nc2ccc3c(c2)C(=O)N([C@H](C)CO)C[C@H](C)[C@H](CN(C)C(=O)Nc2ccc(C(F)(F)F)cc2)OCCCC[C@H](C)O3)cc1,inactive
6,Cc1ccc(-c2cnc3c(c2)C(=O)N([C@@H](C)CO)C[C@H](C)[C@@H](CN(C)C(=O)Cc2ccncc2)O3)cc1,inactive
7,C[C@H](CO)N1C[C@H](C)[C@@H](CN(C)CC2CCCCC2)OCCCC[C@H](C)Oc2ccc(NC(=O)CCCCCC(=O)Nc3ccccc3N)cc2C1=O,inactive
8,C[C@H]1O[C@@H](O[C@H]2[C@@H](O)C[C@H](O[C@H]3[C@@H](O)C[C@H](O[C@H]4CC[C@@]5(C)[C@H](CC[C@@H]6[C@@H]5C[C@@H](O)[C@]5(C)[C@@H](C7=CC(=O)OC7)CC[C@]65O)C4)O[C@@H]3C)O[C@@H]2C)C[C@H](O)[C@@H]1O,active
9,CC(C)(C)C1CCC(OC[C@@H](O)CN2CCC(CN3C(=O)c4cccc5cccc(c45)C3=O)CC2)CC1 (stereo not given in full),active
10,CC(=O)OC1CC(O)C(C)(C)C2CC(OC(C)=O)C3(C)C(CCC4(C)C(c5ccoc5)OC(=O)C5OC543)C12C (stereo not given),inactive
11,COc1ccc2c3c([nH]c2c1)[C@H](CO)N(C[C@]13CN(C1)S(=O)(=O)C)C(=O)C1CCOCC1,inactive
12,C[C@@H]1CN([C@H](C)CO)C(=O)c2cccc(NC(=O)Nc3ccc(C(F)(F)F)cc3)c2O[C@@H]1CN(C)C(=O)Nc1ccc(F)cc1,inactive
13,NC(=S)N/N=C/c1ccncc1,inactive
14,Cc1noc(C)c1S(=O)(=O)N(C)C[C@H]1OCCCC[C@H](C)Oc2ccc(NC(=O)Nc3ccccc3)cc2C(=O)N([C@H](C)CO)C[C@@H]1C,active
15,C[C@H](CO)N1C[C@H](C)[C@@H](CN(C)Cc2ccc(C(F)(F)F)cc2)Oc2ccc(NC(=O)Nc3ccc(C(F)(F)F)cc3)cc2CC1=O,active
16,C[C@H]1[C@@H](O)[C@@H](C)\C=C/C=C\C=C/C=C\C=C/C=C\C=C/[C@@H](O[C@H]2O[C@H](C)[C@@H](O)[C@H](N)[C@@H]2O)C[C@H]2O[C@](O)(C[C@@H](O)C[C@@H](O)[C@@H](O)CC[C@@H](O)C[C@@H](O)CC(=O)O[C@H]1C)C[C@@H](O)[C@@H]2C(=O)O,inactive
17,COc1ccc2c3c(n(c2c1)C)[C@@H](CO)N(C[C@]13CCN(CC1)C(=O)c1ccccc1F)C(=O)Nc1ccccc1F,active
18,O=C(O)c1cncnc1N1CCCC1,inactive
19,COc1ccccc1C#Cc1ccc2c(c1)O[C@H](CN(C)Cc1ccncc1)[C@@H](C)CN([C@@H](C)CO)S2(=O)=O,active
20,C[C@@H]1CN([C@H](C)CO)C(=O)c2cc(NC(=O)Nc3ccc(C(F)(F)F)cc3)ccc2O[C@@H]1CN(C)C(=O)NC1CCCCC1,active
21,Cc1noc(C)c1NC(=O)Nc1ccc2c(c1)C(=O)N([C@@H](C)CO)C[C@H](C)[C@H](CN(C)S(=O)(=O)c1ccc(F)cc1)OCCCC[C@@H](C)O2,inactive
22,O=C1c2ccncc2C(=O)N1CO,inactive

row,SMILES,cytotoxicity call
1,C[C@H](CO)N1C[C@H](C)[C@@H](CN(C)S(=O)(=O)c2ccc(F)cc2)OCCCC[C@H](C)Oc2ccc(NC(=O)c3ccccc3)cc2C1=O,inactive
2,CC1CCC2(OC1)OC1CC3C4CC=C5CC(O)CCC5(C)C4CCC3(C)C1C2C (stereo not given),inactive
3,C[C@@H]1CCCCO[C@H](CN(C)Cc2ccc3c(c2)OCO3)[C@@H](C)CN([C@H](C)CO)C(=O)c2cc(NS(=O)(=O)c3ccccc3)ccc2O1,inactive
4,C[C@@H]1CCCCO[C@H](CN(C)C(=O)c2ccncc2)[C@@H](C)CN([C@H](C)CO)C(=O)c2cc(NC(=O)CCCCCC(=O)Nc3ccccc3N)ccc2O1,inactive
5,COc1ccc([Si](C)(C)[C@H]2[C@H](CC(=O)N(CCO)Cc3ccccc3)O[C@@]3(C(=O)N(Cc4cccc(N5CCCCC5=O)c4)c4ccccc43)[C@@H]2C)cc1,inactive
6,C[C@H]1CCCCO[C@H](CN(C)C(=O)Nc2ccccc2)[C@@H](C)CN([C@@H](C)CO)C(=O)c2cc(NC(=O)CCC(F)(F)F)ccc2O1,inactive
7,C[C@@H]1CN([C@H](C)CO)C(=O)c2cccc(NC(=O)Nc3ccc(C(F)(F)F)cc3)c2O[C@H]1CN(C)Cc1ccc(Oc2ccccc2)cc1,active
8,C[C@@H]1CN([C@H](C)CO)C(=O)c2cc(NC(=O)Cn3cnnn3)ccc2O[C@@H]1CN(C)Cc1ccc(C(F)(F)F)cc1,inactive
9,Cc1noc(C)c1S(=O)(=O)Nc1ccc2c(c1)CC(=O)N([C@@H](C)CO)C[C@H](C)[C@H](CN(C)Cc1ccc(-c3ccccc3)cc1)O2,inactive
10,C[C@@H]1CN([C@H](C)CO)C(=O)c2cc(NC(=O)C3CCCCC3)ccc2O[C@H]1CN(C)Cc1ccc(Cl)c(Cl)c1,inactive
11,C[C@H]1CN([C@@H](C)CO)C(=O)c2c(c3ccccc3n2C)-c2ccccc2CO[C@H]1CN(C)C(=O)Nc1ccccc1,inactive
12,Cc1noc(C)c1S(=O)(=O)N(C)C[C@H]1OCCCC[C@@H](C)Oc2ccc(NC(=O)Nc3ccccc3)cc2C(=O)N([C@H](C)CO)C[C@@H]1C,inactive
13,CNC[C@H]1Oc2c(NS(=O)(=O)c3cn(C)cn3)cccc2C(=O)N([C@H](C)CO)C[C@H]1C,inactive
14,CC(=O)OCC(=O)C12OC3(CCCC3)OC1CC1C3CCC4=CC(=O)C=CC4(C)C3(F)C(O)CC12C (stereo not given),inactive
15,Cc1ccc(S(=O)(=O)Nc2ccc3c(c2)C(=O)N([C@@H](C)CO)C[C@@H](C)[C@H](CN(C)Cc2ccc(C(F)(F)F)cc2)O3)cc1,inactive
16,C[C@@H]1CN([C@@H](C)CO)C(=O)Cc2cc(NC(=O)Nc3cccc4ccccc34)ccc2O[C@H]1CN(C)CC1CCCCC1,inactive
17,C[C@H](CO)N1C[C@H](C)[C@H](CN(C)C(=O)NC2CCCCC2)Oc2ccc(NS(=O)(=O)c3cn(C)cn3)cc2CC1=O,inactive
18,CC(C)C#Cc1cnc2c(c1)C(=O)N([C@@H](C)CO)C[C@@H](C)[C@@H](CN(C)S(=O)(=O)c1cn(C)cn1)O2,inactive
19,C[C@H](CO)N1C[C@H](C)[C@H](CN(C)Cc2ccc(-c3ccccc3)cc2)Oc2ccc(NC(=O)NC3CCCCC3)cc2CC1=O,inactive
20,C[C@@H]1CCCCO[C@H](CN(C)C(=O)c2ccccc2)[C@H](C)CN([C@@H](C)CO)C(=O)c2cc(NC(=O)CCCCCC(=O)Nc3ccccc3N)ccc2O1,inactive
21,O=C(C[C@@H]1C=C[C@H](NC(=O)CN2CCOCC2)[C@@H](CO)O1)NC1CCCCC1,inactive
